From publication PMC12440807 come the findings set out here.

Assay [1] concerns the target RNA polymerase II-associated factor 1 homolog (UniProt Q8N7H5). In words: cross-link between two proteins; cross-linking mass spectrometry.
Assay [2] addresses Transcription elongation factor SPT6 (UniProt Q7KZ85). Put plainly: cross-link between two proteins; affinity purification or IP with mass spectrometry; cross-linking mass spectrometry.

As for “Transcription elongation factor SPT6, Q7KZ85”, in assay [1], the “listed as a hit” value is on record as “yes”.
Regarding “DNA-directed RNA polymerase II subunit RPB1, P24928”, the “listed as a hit” value in assay [2] is on record as “yes”.
